The source made the active and inactive calls.
Columns and labels:
[1] = system: Plasmodium falciparum Sir2 (PF13_0152, Sir2A); experiment: pfSir2 binders on small-molecule microarrays, primary screen, biochemical, small-molecule microarray, 635 nm fluorescence (AID 1098); settings: small-molecule microarray binding, fluorescence 635 nm; higher = more signal;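 note: score merges spot fluorescence intensity with its signal-to-noise ratio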
[2] = small-molecule microarray binders of probe aDKK1, primary screen, biochemical, biotinylated probe, 635/667 nm fluorescence (AID 1099); settings: higher = more signal;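 note: score merges 667nm spot fluorescence with signal to noise across triplicate slides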
[3] = small-molecule microarray binders of probe aCHRDL2, primary screen, biochemical, biotinylated probe, 635/667 nm fluorescence (AID 1100); settings: higher = more signal
[4] = splicing luciferase reporter signal modulators, primary screen, spliceosome inhibition project, cell-based, HEK293, splice +/- reporter (AID 1101); settings: luminescence, 24 h, higher = more signal, called active from +8 up or from −8 down;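 note: HEK293 cells carrying a splicing-competent luciferase reporter gene; test concentration not given here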
[5] = biological target: Fibroblast growth factor 10 (Homo sapiens) (UniProt O15520); experiment: FGF10 binders on small-molecule microarrays, primary screen, biochemical, small-molecule microarray, 635 nm fluorescence (AID 1102); settings: FGF10 binding, fluorescence 635 nm, higher = more signal
Fibroblast growth factor 10 (Homo sapiens), sequence (O15520 whole entry, looked up): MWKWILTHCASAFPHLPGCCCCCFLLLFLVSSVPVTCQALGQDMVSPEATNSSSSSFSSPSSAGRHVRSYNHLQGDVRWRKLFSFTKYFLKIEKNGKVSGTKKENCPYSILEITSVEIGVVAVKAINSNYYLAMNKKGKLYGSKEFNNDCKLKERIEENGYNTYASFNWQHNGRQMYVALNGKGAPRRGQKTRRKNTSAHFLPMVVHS

[6] = system: glycogen synthase kinase-3 (GSK3A per assay name; protocol says GSK3B); experiment: GSK3 binders on small-molecule microarrays, primary screen, biochemical, small-molecule microarray, 635 nm fluorescence, GSK3A (AID 1103); settings: small-molecule microarray binding, fluorescence 635 nm; higher = more signal; note: the record names both GSK3A and GSK3B
[7] = biological target: Epidermal growth factor receptor (Homo sapiens) (UniProt P00533); experiment: EGFR binders on small-molecule microarrays, primary screen, biochemical, small-molecule microarray, 635 nm fluorescence (AID 1104); settings: EGFR binding, higher = more signal;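 note: score merges 667 nm emission intensity with spot signal to noise over triplicate slides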
Epidermal growth factor receptor (Homo sapiens), sequence (P00533 whole entry, looked up): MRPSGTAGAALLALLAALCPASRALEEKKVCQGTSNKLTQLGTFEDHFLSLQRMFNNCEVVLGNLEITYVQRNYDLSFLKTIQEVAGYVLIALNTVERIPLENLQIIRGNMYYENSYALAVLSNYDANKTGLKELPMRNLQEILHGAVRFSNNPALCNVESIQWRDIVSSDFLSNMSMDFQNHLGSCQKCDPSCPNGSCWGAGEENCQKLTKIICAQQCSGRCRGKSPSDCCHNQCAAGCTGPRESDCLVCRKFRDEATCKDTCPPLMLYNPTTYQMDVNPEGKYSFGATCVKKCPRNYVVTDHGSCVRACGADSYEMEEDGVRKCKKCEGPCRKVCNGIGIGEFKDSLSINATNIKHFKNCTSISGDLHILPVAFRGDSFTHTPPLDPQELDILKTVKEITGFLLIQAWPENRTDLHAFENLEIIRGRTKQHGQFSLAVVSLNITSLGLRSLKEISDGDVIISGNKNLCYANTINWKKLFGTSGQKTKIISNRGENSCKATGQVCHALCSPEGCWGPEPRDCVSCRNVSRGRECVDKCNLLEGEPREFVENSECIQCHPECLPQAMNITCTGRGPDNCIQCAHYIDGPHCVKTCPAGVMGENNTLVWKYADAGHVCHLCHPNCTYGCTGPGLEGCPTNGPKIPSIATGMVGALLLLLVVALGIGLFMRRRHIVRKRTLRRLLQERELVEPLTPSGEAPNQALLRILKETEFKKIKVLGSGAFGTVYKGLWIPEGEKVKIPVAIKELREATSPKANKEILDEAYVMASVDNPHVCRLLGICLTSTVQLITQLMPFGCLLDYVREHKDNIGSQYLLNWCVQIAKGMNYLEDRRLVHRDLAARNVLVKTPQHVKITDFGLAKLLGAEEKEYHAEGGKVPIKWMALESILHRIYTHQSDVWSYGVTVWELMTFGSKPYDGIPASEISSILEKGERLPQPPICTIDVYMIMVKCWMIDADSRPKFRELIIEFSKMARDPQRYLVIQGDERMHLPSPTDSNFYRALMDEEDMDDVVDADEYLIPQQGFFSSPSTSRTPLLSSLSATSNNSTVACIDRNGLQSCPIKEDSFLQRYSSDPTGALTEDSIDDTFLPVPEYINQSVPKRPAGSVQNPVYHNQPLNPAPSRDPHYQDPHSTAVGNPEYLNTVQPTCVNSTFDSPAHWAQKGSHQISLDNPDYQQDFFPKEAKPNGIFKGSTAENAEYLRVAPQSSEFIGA

[8] = biological target: Follistatin-related protein 3 (Homo sapiens) (UniProt O95633); experiment: FSTL3 binders on small-molecule microarrays, primary screen, biochemical, small-molecule microarray, 635 nm fluorescence (AID 1105); settings: FSTL3 binding, higher = more signal;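 note: score merges emission near 667 nm and signal to noise per printed spot across three slides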
Follistatin-related protein 3 (Homo sapiens), sequence (O95633 whole entry, looked up): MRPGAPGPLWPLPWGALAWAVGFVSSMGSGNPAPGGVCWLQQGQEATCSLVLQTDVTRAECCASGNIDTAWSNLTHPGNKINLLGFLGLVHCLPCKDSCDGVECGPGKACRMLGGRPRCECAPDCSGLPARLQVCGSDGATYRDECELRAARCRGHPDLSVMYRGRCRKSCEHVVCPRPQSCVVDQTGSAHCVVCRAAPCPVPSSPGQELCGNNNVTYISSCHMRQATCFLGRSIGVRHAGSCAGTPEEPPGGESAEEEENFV

[9] = biological target: Dickkopf-related protein 1 (Homo sapiens) (UniProt O94907); experiment: DKK1 binders on small-molecule microarrays, primary screen, biochemical, small-molecule microarray, 635 nm fluorescence scan (AID 1106); settings: DKK1 binding, higher = more signal;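 note: score merges emission near 667 nm with signal to noise over three replicate slides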
Dickkopf-related protein 1 (Homo sapiens), sequence (O94907 whole entry, looked up): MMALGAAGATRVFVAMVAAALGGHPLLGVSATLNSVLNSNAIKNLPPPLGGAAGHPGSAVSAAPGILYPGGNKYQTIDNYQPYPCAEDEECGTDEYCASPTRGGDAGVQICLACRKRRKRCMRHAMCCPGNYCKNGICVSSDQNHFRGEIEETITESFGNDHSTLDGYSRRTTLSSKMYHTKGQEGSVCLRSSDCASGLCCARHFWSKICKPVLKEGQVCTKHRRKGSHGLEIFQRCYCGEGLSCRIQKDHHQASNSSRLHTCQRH

[10] = system: Inhibin beta A chain (activin A); experiment: INHBA (activin A) binders on microarrays, primary screen, biochemical, small-molecule microarray, 635 nm fluorescence scan (AID 1107); settings: small-molecule microarray binding, higher = more signal;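 note: mouse activin A protein probed at 4.33 µg/mL on printed slides; score merges bound-protein fluorescence near 667 nm with spot signal-to-noise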
[11] = system: Human papillomavirus type 1a protein E7 (residues 44-93); experiment: HPV1a E7 fragment binders on microarrays, primary screen, biochemical, small-molecule microarray, residues 44-93, 635 nm fluorescence (AID 1108); settings: small-molecule microarray binding, fluorescence 635 nm; higher = more signal;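 note: E7 fragment applied at 1 µg/mL in TBST for 1 h at 4 C; score combines spot fluorescence with its signal to noise ratio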
[12] = modulators of HCV replicon luciferase signal, primary screen, HCV replication inhibitor project, Huh7 cells, luciferase reporter (AID 1109); settings: 48 h, higher = more signal;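 note: huh7 hepatoma cells harbouring a luciferase neomycin HCV replicon reporter; luciferase luminescence as measure of HCV replicon replication; test concentration not given here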
[13] = biological target: Left-right determination factor 2 (Homo sapiens) (UniProt O00292); experiment: LEFTY2 binders on small-molecule microarrays, primary screen, biochemical, small-molecule microarray, 635 nm fluorescence scan (AID 1110); settings: LEFTY2 binding, higher = more signal
Left-right determination factor 2 (Homo sapiens), sequence (O00292 whole entry, looked up): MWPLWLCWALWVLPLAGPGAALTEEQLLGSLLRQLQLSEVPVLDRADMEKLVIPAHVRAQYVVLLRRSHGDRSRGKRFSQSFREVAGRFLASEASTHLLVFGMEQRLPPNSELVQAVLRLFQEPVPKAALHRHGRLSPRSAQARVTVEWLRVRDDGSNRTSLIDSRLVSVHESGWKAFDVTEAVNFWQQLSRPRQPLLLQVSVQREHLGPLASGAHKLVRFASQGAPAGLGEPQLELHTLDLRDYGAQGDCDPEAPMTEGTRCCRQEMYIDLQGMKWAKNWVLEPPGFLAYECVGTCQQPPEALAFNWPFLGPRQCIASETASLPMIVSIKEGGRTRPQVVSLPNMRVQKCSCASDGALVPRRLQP

[14] = biological target: Calmodulin-1 (Homo sapiens) (UniProt P0DP23); experiment: CALM1 binders on microarrays, EGTA buffer, profiling panel, biochemical, small-molecule microarray, Cy5-labelled CALM1 (AID 1111); settings: Cy5-CALM1 binding fluorescence, higher = more signal;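 note: labelled calmodulin applied in Tris saline Tween buffer holding calcium plus EGTA and DTT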
[15] = biological target: Calmodulin-1 (Homo sapiens) (UniProt P0DP23); experiment: calcium-bound CALM1 binders on microarrays, profiling panel, artefact control for SMM control-protein annotation, biochemical, small-molecule microarray, Cy5-labelled CALM1, plus calcium (AID 1112); settings: Cy5-CALM1 binding fluorescence, higher = more signal;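 note: score merges spot fluorescence with signal to noise from triplicate slides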
[16] = small-molecule microarray binders of probe aWnt5a, primary screen, biochemical, biotinylated probe, 635/667 nm fluorescence (AID 1113); settings: higher = more signal;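 note: score merges 667 nm fluorescence intensity with signal-to-noise per printed feature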
[17] = small-molecule microarray binders of probe aShh, primary screen, biochemical, biotinylated probe, 635/667 nm fluorescence (AID 1114); settings: higher = more signal;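 note: probe is biotin-labelled aShh protein from a stem cell growth factor screen; measures binding of labelled protein to compounds printed on the slide; score merges feature fluorescence at 667 nm with signal-to-noise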
[18] = small-molecule microarray binders of probe aNog, primary screen, biochemical, biotinylated probe, 635/667 nm fluorescence (AID 1115); settings: higher = more signal;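 note: probe is biotinylated aNog protein used at 0.15 µg/mL for 1 h at 4 C; z-score combines 667 nm fluorescence of each spot with its signal to noise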
[19] = biological target: Torsin-1A-interacting protein 1 (Homo sapiens) (UniProt Q5JTV8); experiment: LAP1 binders from COS7 cell lysate, primary screen, small-molecule microarray, 635/667 nm fluorescence (AID 1116); settings: COS7-hLAP1 lysate binding, 635 nm fluorescence, higher = more signal
Torsin-1A-interacting protein 1 (Homo sapiens), sequence (Q5JTV8 whole entry, looked up): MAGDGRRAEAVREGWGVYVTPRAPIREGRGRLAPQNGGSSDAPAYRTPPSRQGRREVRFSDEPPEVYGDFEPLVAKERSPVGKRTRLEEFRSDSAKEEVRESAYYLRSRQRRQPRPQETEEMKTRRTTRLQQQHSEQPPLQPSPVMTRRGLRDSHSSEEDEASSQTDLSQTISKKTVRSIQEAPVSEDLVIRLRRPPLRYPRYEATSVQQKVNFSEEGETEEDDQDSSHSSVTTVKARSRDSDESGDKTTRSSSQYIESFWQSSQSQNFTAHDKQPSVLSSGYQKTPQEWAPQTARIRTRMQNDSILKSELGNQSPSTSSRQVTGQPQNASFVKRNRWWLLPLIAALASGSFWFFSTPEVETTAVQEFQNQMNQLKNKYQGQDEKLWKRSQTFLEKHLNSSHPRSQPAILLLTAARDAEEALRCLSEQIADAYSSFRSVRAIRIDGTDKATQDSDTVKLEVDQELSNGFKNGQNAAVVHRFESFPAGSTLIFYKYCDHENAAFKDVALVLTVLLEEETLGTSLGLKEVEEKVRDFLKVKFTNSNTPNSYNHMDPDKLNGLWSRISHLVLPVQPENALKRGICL

[20] = biological target: Alpha-bungarotoxin (Bungarus multicinctus) (UniProt P60615); experiment: alpha-bungarotoxin binders on microarray, profiling panel, artefact control for SMM control protein annotation, biochemical, small-molecule microarray, Alexa647 label, 635/667 nm fluorescence (AID 1117); settings: alpha-BTX-A647 binding fluorescence, higher = more signal
Alpha-bungarotoxin (Bungarus multicinctus), sequence (P60615 whole entry, looked up): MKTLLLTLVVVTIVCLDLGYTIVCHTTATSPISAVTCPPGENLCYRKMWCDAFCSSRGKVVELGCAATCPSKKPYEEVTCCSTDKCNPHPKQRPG

SMILES | composite z-score [1] | composite z-score [2] | composite z-score [3] | z-score [4] | composite z-score [5] | composite z-score [6] | composite z-score [7] | composite z-score [8] | composite z-score [9] | composite z-score [10] | composite z-score [11] | z-score [12] | composite z-score [13] | composite z-score [14] | composite z-score [15] | composite z-score [16] | composite z-score [17] | composite z-score [18] | composite z-score [19] | composite z-score [20]
O=C1C2C=CC(C(O)c3ccc(-c4ccccc4)s3)N(n3cnnc3)C2C(=O)N1Cc1ccccc1 (stereo not given) | 0.633 | 0.0447 | 0.746 | -0.36 (inactive) | 0.0262 | -0.751 | -0.486 | -0.435 | -0.539 | 0.631 | 0.423 | -0.602 | -0.253 | -0.164 | -0.377 | -0.096 | 0.0062 | 0.141 | 0.585 | 0.399
COC(=O)[C@@]1(Cc2ccc(OC)cc2)[C@H]2c3cc(C(=O)N4CCCC4)n(Cc4cc(F)cc5c4OCOC5)c3C[C@H]2CN1C(=O)c1ccccc1 | 0.782 | 0.9 | 0.984 | -2.73 (inactive) | 0.608 | 0.573 | 0.0471 | 0.326 | -0.451 | 0.795 | 0.756 | -3.58 | -0.474 | 1.37 | 0.365 | 0.223 | 0.108 | 0.0549 | 0.831 | 0.408
CCCCC(O)C1C=CC2C(=O)N(C3CCCCC3)C(=O)C2N1Nc1ccc(OC)cc1 (stereo not given) | 0.637 | 0.298 | 0.948 | -0.221 (inactive) | 0.517 | 1.28 | -0.0301 | 1.12 | -0.517 | 0.943 | 1.4 | -0.385 | 0.0786 | 1.05 | 0.304 | -0.0405 | 0.13 | 0.712 | 0.624 | 0.914
O=C(CS)NCCCCCCNC(=O)[C@H]1C[C@H]2C(=O)NCC(=O)N2[C@H]1c1ccc(O)cc1 | 0.576 | -0.213 | 0.694 | -0.295 (inactive) | -0.175 | -0.607 | -0.606 | -0.46 | 0.22 | -0.58 | -0.175 | -0.344 | -0.571 | -0.156 | 0.802 | -0.171 | -0.286 | -0.379 | -0.633 | 0.136
CCOC(=O)C[C@H]1[C@H](OC(=O)c2ccc(-c3ccccc3)cc2)[C@@H](NC(=O)c2ccc(-c3ccccc3)cc2)c2cc(OCCCO)ccc2N1C(=O)Cc1ccc(OC)cc1 | -0.253 | -0.0067 | 0.45 | 0.101 (inactive) | 0.256 | -0.194 | -0.0509 | -0.0478 | 0.0032 | 0.638 | 0.629 | -1.27 | -0.186 | 0.382 | -0.971 | -0.0765 | -0.366 | -0.456 | 0.575 | 0.0738
O=c1cccc(CCc2ccccc2)o1 | 0.931 | -0.232 | -0.44 | 0.722 (inactive) | 0.228 | 0.599 | -0.834 | 0.153 | 0.193 | 0.532 | 0.744 | 0.237 | 0.103 | -0.408 | -0.262 | -0.118 | 0.0952 | -0.0827 | -0.684 | 1.04
COc1ccc([Si](C)(C)[C@@H]2[C@@H](CC(=O)N3CCC[C@H]3CO)O[C@]3(C(=O)N(C)c4c(Br)cc(C)cc43)[C@H]2C)cc1 | 0.717 | 0.0781 | 0.0013 | -0.778 (inactive) | 0.801 | 0.889 | 0.35 | 1.42 | 1.1 | 0.809 | 1.28 | -2.05 | 0.396 | 0.207 | 0.0431 | 0.0219 | -0.0035 | -0.229 | 0.948 | 0.338
CCOC(=O)C[C@H]1[C@H](OC(=O)Cc2ccc3c(c2)OCO3)[C@@H](NC(=O)c2ccc(-c3ccccc3)cc2)c2cc(OCCCO)ccc2N1C(=O)c1ccccc1 | 0.377 | -0.0183 | -0.228 | -0.586 (inactive) | 0.602 | 0.367 | 0.457 | 0.612 | 0.247 | 0.235 | 1.06 | -1.25 | 0.525 | 0.326 | -0.0305 | -0.113 | 0.0483 | -0.287 | 0.42 | 0.815
CCN(CC)c1ccc(N2CC=CC34O[C@@H]5C=CCCOC(=O)C5[C@H]3C(=O)N(CCCCCO)[C@@H]4C2=O)cc1 (stereo not given in full) | -0.144 | -0.0409 | 0.0109 | -0.779 (inactive) | -0.292 | -0.139 | -0.76 | -0.339 | -0.182 | 1.52 | -0.668 | 0.348 | -0.48 | -1.15 | -1.45 | -0.0721 | 0.0756 | -0.025 | 1.04 | -0.66
COCCOC(=O)N1C(=O)[C@@]2(c3cc(C#CCC(C(=O)OC)C(=O)OC)ccc31)[C@H](C(=O)N1CCN(c3ncccn3)CC1)[C@H]1C(=O)O[C@H](c3ccccc3)[C@H](c3ccccc3)N1[C@@H]2c1ccc(OCCO)cc1 | 1.56 | -0.0747 | 0.0277 | -0.923 (inactive) | 0.699 | 1.1 | 0.275 | 0.626 | -0.0047 | 0.149 | 1.34 | -0.974 | 0.521 | 0.505 | -0.127 | -0.0778 | -0.2 | -0.213 | 0.383 | 0.536
CC(C)C[C@@H]1NC(=O)[C@H]2C[C@@H](C(=O)NCCCCCCNC(=O)CS)[C@@H](c3cccc(OCCO)c3)N2C1=O | 1.54 | 0.0362 | -0.139 | -0.576 (inactive) | 1.39 | 1.27 | 1.23 | 1.49 | 1.94 | 0.525 | 1.41 | -0.117 | 1.45 | 0.83 | -0.587 | -0.001 | -0.282 | -0.152 | 1.95 | 1.17

From PubChem BioAssay
